Data published in the supplement of paper PMC13380429.

Test system: Vero E6 infected with SARS-CoV-2
Test: inhibition of SARS-CoV-2 cytopathic effect; higher = more antiviral protection, active = above 15
Conditions: 48 h

Measured: inhibition of SARS-CoV-2 cytopathic effect

CSc1ccc([C@H]2CN3CCC[C@H]3c3ccccc32)cc1 (racemic)
inactive: 1 nM 3.1% | 8.33 nM 1.05% | 100 nM 2.84% | 833.33 nM 3.32% | 10000 nM 1.44%

COC(=O)C1=CCCN(C)C1 [arecoline]
inactive: 1 nM 1.27% | 8.33 nM 1.95% | 100 nM -1.54% | 833.33 nM -1.35% | 10000 nM 1.15%

Cc1ccc2c(c1)c1c3n2CCNC3CCC1 (stereo not given) [pirlindole]
inactive: 1 nM -1.68% | 8.33 nM -2.42% | 100 nM -1.65% | 833.33 nM 0.99% | 10000 nM -3.66%

O=C(c1ccc(Cl)cc1)N(Cc1ccccc1)C1CCCCC1
inactive: 1 nM -1.58% | 8.33 nM -1.87% | 100 nM 1.24% | 833.33 nM -0.21% | 10000 nM -2.35%

CC1=C(CC(=O)O)c2cc(F)ccc2/C1=C\c1ccc(S(C)(=O)=O)cc1 [exisulind]
inactive: 1 nM -5.21% | 8.33 nM -2.14% | 100 nM -3.65% | 833.33 nM 0.09% | 10000 nM -2.3%

O=C(Nc1ccc(Cl)cc1)Nc1cccc(-c2cccc(N3CCCC3)n2)c1
inactive: 1 nM 1% | 8.33 nM 1.53% | 100 nM -2.03% | 833.33 nM -4.04% | 10000 nM -6.24%

O=[N+]([O-])c1ccc(O)c([N+](=O)[O-])c1 [2,4-dinitrophenol]
inactive: 1 nM 2.74% | 8.33 nM 2.11% | 100 nM 5.04% | 833.33 nM 2.61% | 10000 nM 2.69%

CC(C)COC(=O)c1ccc(N)cc1 [isobutamben]
inactive: 1 nM -0.32% | 8.33 nM -0.5% | 100 nM -1.06% | 833.33 nM -2.97% | 10000 nM 1.5%

CC(/C=C/C(=O)NO)=C\[C@@H](C)C(=O)c1ccc(N(C)C)cc1 [trichostatin-a]
inactive: 1 nM -3.04% | 8.33 nM -7.12% | 100 nM -16% | 833.33 nM -31% | 10000 nM -31.1%

CC(C)(C)CC(C)(C)c1cc(Cc2cc(C(C)(C)CC(C)(C)C)cc(-n3nc4ccccc4n3)c2O)c(O)c(-n2nc3ccccc3n2)c1 [bisoctrizole]
inactive: 1 nM 0.77% | 8.33 nM 2.98% | 100 nM 2.99% | 833.33 nM 1.93% | 10000 nM 3.96%

NS(=O)(=O)C#Cc1ccccc1 [pifithrin-mu]
inactive: 1 nM 2.15% | 8.33 nM 5.91% | 100 nM 2.87% | 833.33 nM 4.85%
active: 10000 nM 22.5%

CCCC[C@@H](C=O)NC(=O)[C@H](CC(C)C)NC(=O)OCc1ccccc1 [calpeptin]
inactive: 1 nM -1.61% | 8.33 nM -1.53% | 100 nM -2.86% | 833.33 nM 14.7%
active: 10000 nM 66.9%

CN1CCN(CCCN2c3ccccc3Sc3ccc(C(F)(F)F)cc32)CC1 [trifluoperazine]
inactive: 1 nM -0.89% | 8.33 nM 1.64% | 100 nM -3.09% | 833.33 nM -4.01% | 10000 nM 14.5%

O=C(Nc1cnc(Cl)nc1)c1ccc(F)c(F)c1
inactive: 1 nM 1.95% | 8.33 nM 1.13% | 100 nM 2.59% | 833.33 nM -0.85% | 10000 nM 0.14%

O=[N+]([O-])c1cncn1CCN1CCOCC1 [nimorazole]
inactive: 1 nM -1.41% | 8.33 nM -0.32% | 100 nM 0.99% | 833.33 nM 0.22% | 10000 nM -0.02%

CC(C)NCC(O)c1ccc(N)c(C#N)c1 (stereo not given) [cimaterol]
inactive: 1 nM 6.86% | 8.33 nM 6.95% | 100 nM 10.5% | 833.33 nM 3.99% | 10000 nM 4.49%

O=C(NC1(c2ccccc2)CC1)c1c(CN2CCC(N3CCCCC3)CC2)c(-c2cccc(C(F)(F)F)c2)nc2cc(Br)ccc12
inactive: 1 nM 1.74% | 8.33 nM 3.71% | 100 nM 1.73% | 833.33 nM -4.53% | 10000 nM -13.1%

CC12CCC(C(Br)C1=O)C2(C)C (stereo not given) [3-bromocamphor]
inactive: 1 nM -1.02% | 8.33 nM 0.99% | 100 nM -0.16% | 833.33 nM 1.85% | 10000 nM 0.04%

COc1cc2c(c(OC)c1OC)-c1ccc(OC)c(=O)cc1[C@@H](NC(C)=O)CC2 [colchicine]
inactive: 1 nM 2.74% | 8.33 nM 2.19% | 100 nM 0.8% | 833.33 nM -0.41% | 10000 nM 1.35%
